According to PubChem BioAssay AID1159580 (chemical genetic matrix, 2015):
“And” between values parts separate entries of the source, which are not always exact repeats. Equal values may be shown once. About 2,000 (36%) of roughly 5,500 compounds were called active. Inconclusive results (about 18%) are left out. No stated cut-off is given here; in the data, active means normalized growth mostly below about 0.91 (no sharp cut-off); inconclusive means no clear call, values can overlap the other calls; inactive means mostly above about 0.92. The list shows a part of the results.

Experiment: chemical genetic growth profiling, strain panel (AID 1159580);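 further: tested at 20 µM; growth read once vehicle control cultures reached saturation at 30 °C; 1 = growth at the plate median or of vehicle wells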
Conditions: S. cerevisiae deletion strains, growth OD

Measured: normalized growth

COc1ccc(Cc2nccc3cc(OC)c(OC)cc23)cc1OC
inactive: locus YAL021C, strain ccr4, stronger effect = lower value 1.04 | locus YAL026C, strain drs2, stronger effect = lower value 1 | locus YAL030W, strain snc1, stronger effect = lower value 1 | locus YAL040C, strain CLN3, stronger effect = lower value 0.983 | locus YBL061C, strain skt5, stronger effect = lower value 1 | locus YBR009C, strain hhf1, stronger effect = lower value 0.995 | locus YBR021W, strain FUR4, stronger effect = lower value 1.01 | locus YBR023C, strain chs3, stronger effect = lower value 1.01 | locus YBR171W, strain sec66, stronger effect = lower value 1.01 | locus YBR229C, strain ROT2, stronger effect = lower value 1.01 | locus YBR231C, strain swc5, stronger effect = lower value 0.998 | locus YBR279W, strain paf1, stronger effect = lower value 1.01 | locus YCL011C, strain gbp2, stronger effect = lower value 1.01 | locus YCL016C, strain dcc1, stronger effect = lower value 1.01 | locus YCL029C, strain bik1, stronger effect = lower value 0.992 | locus YCL061C, strain MRC1 (second series), stronger effect = lower value 1 | locus YCL061C, strain MRC1, stronger effect = lower value 1 | locus YCL069W, strain vba3, stronger effect = lower value 1 | locus YCR088W, strain abp1, stronger effect = lower value 1.01 | locus YDL005C, strain med2, stronger effect = lower value 0.994 | locus YDL035C, strain GPR1, stronger effect = lower value 1.01 | locus YDL040C, strain nat1, stronger effect = lower value 0.998 | locus YDL074C, strain BRE1, stronger effect = lower value 1.02 | locus YDL101C, strain DUN1, stronger effect = lower value 1.01 | locus YDL134C, strain PPH21, stronger effect = lower value 1.01 | locus YDL185W, strain tfp1, stronger effect = lower value 0.992 | locus YDL192W, strain arf1, stronger effect = lower value 0.989 | locus YDR001C, strain nth1, stronger effect = lower value 0.999 | locus YDR069C, strain doa4, stronger effect = lower value 0.989 | locus YDR101C, strain arx1, stronger effect = lower value 0.996 | locus YDR137W, strain rgp1, stronger effect = lower value 1.03 | locus YDR150W, strain NUM1, stronger effect = lower value 1.02 | locus YDR159W, strain sac3, stronger effect = lower value 0.962 | locus YDR162C, strain NBP2, stronger effect = lower value 1 | locus YDR195W, strain ref2 0.981 | locus YDR297W, strain sur2, stronger effect = lower value 1 | locus YDR318W, strain mcm21, stronger effect = lower value 0.976 | locus YDR334W, strain swr1, stronger effect = lower value 1.01 | locus YDR335W, strain msn5, stronger effect = lower value 0.999 | locus YDR363W, strain ESC2, stronger effect = lower value 0.988 | locus YDR388W, stronger effect = lower value 0.993 | locus YDR392W, strain spt3, stronger effect = lower value 0.921 | locus YDR502C, strain sam2, stronger effect = lower value 0.986 | locus YEL003W, strain gim4, stronger effect = lower value 0.996 | locus YEL037C, strain rad23, stronger effect = lower value 1 | locus YEL061C, strain CIN8 (second series), stronger effect = lower value 1 | locus YEL061C, strain CIN8, stronger effect = lower value 1.01 | locus YER002W, strain NOP16, stronger effect = lower value 0.994 | locus YER015W, strain faa2, stronger effect = lower value 1 | locus YER016W, strain bim1, stronger effect = lower value 0.996 | locus YER110C, stronger effect = lower value 0.988 | locus YER111C, strain swi4, stronger effect = lower value 1.01 | locus YER155C, strain BEM2 (second series), stronger effect = lower value 0.987 | locus YER155C, strain BEM2, stronger effect = lower value 1.01 | locus YER167W, strain BCK2, stronger effect = lower value 1.01 | locus YFR010W, strain ubp6, stronger effect = lower value 0.998 | locus YGL078C, strain dbp3, stronger effect = lower value 0.99 | locus YGL086W, strain mad1, stronger effect = lower value 0.994 | locus YGL167C, strain pmr1, stronger effect = lower value 0.998 | locus YGL173C, strain kem1, stronger effect = lower value 0.999 | locus YGL227W, strain vid30, stronger effect = lower value 1 | locus YGL240W, strain doc1, stronger effect = lower value 0.967 | locus YGL248W, strain PDE1, stronger effect = lower value 1.01 | locus YGL253W, strain hxk2, stronger effect = lower value 1.01 | locus YGR078C, strain PAC10, stronger effect = lower value 0.975 | locus YGR135W, strain pre9, stronger effect = lower value 0.977 | locus YGR229C, strain SMI1, stronger effect = lower value 0.995 and 0.994 | locus YGR252W, strain gcn5, stronger effect = lower value 0.949 | locus YHR013C, strain ard1, stronger effect = lower value 1.07 | locus YHR027C, strain rpn1, stronger effect = lower value 0.998 | locus YHR030C, strain SLT2, stronger effect = lower value 1.02 and 0.98 | locus YHR079C, strain IRE1 (second series), stronger effect = lower value 0.985 | locus YHR079C, strain IRE1, stronger effect = lower value 0.972 | locus YHR094C, strain hxt1, stronger effect = lower value 0.992 | locus YHR129C, strain ARP1, stronger effect = lower value 1.02 | locus YHR142W, strain chs7, stronger effect = lower value 0.998 | locus YHR200W, strain rpn10, stronger effect = lower value 0.99 | locus YIL066C, strain RNR3, stronger effect = lower value 1.01 | locus YIL073C, strain SPO22, stronger effect = lower value 0.957 | locus YIL125W, strain kgd1, stronger effect = lower value 0.991 | locus YIR030C, strain dcg1, stronger effect = lower value 0.983 | locus YJL092W, strain hpr5, stronger effect = lower value 1 | locus YJL095W, strain BCK1 (second series), stronger effect = lower value 1 | locus YJL095W, strain BCK1, stronger effect = lower value 1.03 and 0.985 | locus YJL115W, strain asf1, stronger effect = lower value 1 | locus YJL129C, strain trk1, stronger effect = lower value 0.985 | locus YJL134W, strain LCB3, stronger effect = lower value 1.01 | locus YJL154C, strain vps35, stronger effect = lower value 1 | locus YJL164C, strain tpk1, stronger effect = lower value 0.996 | locus YJL166W, strain qcr8, stronger effect = lower value 1.01 | locus YJL168C, strain set2, stronger effect = lower value 0.995 | locus YJL187C, strain SWE1 (second series), stronger effect = lower value 1.01 | locus YJL187C, strain SWE1, stronger effect = lower value 0.996 | locus YJR043C, strain POL32, stronger effect = lower value 1.01
